Where a name gives a salt, the structure may show the parent alone.
Key:
Details in all cases: 10 µM; exposure time 6 h
[1] = test system: Danio rerio larvae (5 dpf); experiment: difference in excitability vs DMSO (percentage points); higher = more excitable than DMSO
Method in brief: (§1)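 Wild-type zebrafish larvae at 5 dpf were kept in 96-well plates and exposed for 6 h to 100 µL egg water holding library compound at a final concentration of 10 µM. From 3 h into exposure, the plates were held at 28.5 ℃ and photographed every 6 s through a 3-h programme of moving lines and 100 ms, 400Hz tones. Each behaviour was scored by Z-LaP Tracker, a DeepLabCut model, and averaged over 48 larvae per compound. Every value gives the compound mean minus the vehicle control mean, in percentage points.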

[2] = test system: Danio rerio larvae (5 dpf); experiment: difference in startle response vs DMSO (percentage points); higher = stronger startle than DMSO
Method in brief: as §1

[3] = test system: Danio rerio larvae (5 dpf); experiment: difference in activity during first hour vs DMSO (percentage points); higher = more activity than DMSO
Method in brief: as §1

[4] = test system: Danio rerio larvae (5 dpf); experiment: difference in habituation to acoustic stimuli vs DMSO (percentage points); higher = more habituation than DMSO
Method in brief: as §1

[5] = test system: Danio rerio larvae (5 dpf); experiment: difference in combined optomotor response to red, green and blue moving lines vs DMSO (percentage points); higher = stronger optomotor response than DMSO
Method in brief: as §1

SMILES	difference in excitability [1]	difference in startle response [2]	difference in activity during first hour [3]	difference in habituation to acoustic stimuli [4]	difference [5]
NC[C@H]1CC[C@H](C(=O)O)CC1 [Tranexamic Acid]	6.95	8.18	13.1	1.19	10.9
CCC[C@H](N[C@@H](C)C(=O)N1[C@H](C(=O)O)C[C@@H]2CCCC[C@@H]21)C(=O)OCC [Perindopril]	1.68	3.45	15	-4.9	1.2
C=C1CC[C@H](O)C/C1=C/C=C1\CCC[C@]2(C)[C@@H]([C@H](C)/C=C/[C@H](C)C(C)C)CC[C@@H]12 [Vitamin D2]	3.72	-5.12	3.16	2.67	8.48
C[C@H](Cn1cnc2c(N)ncnc21)OCP(=O)(O)O [Tenofovir]	-6.21	0.269	0.971	-2.1	5.37
C[C@H](CS)C(=O)N1CCC[C@H]1C(=O)O [Captopril]	1.66	-4.09	-5.55	-3.07	1.64
CCCCC(C)(O)C/C=C/[C@H]1[C@H](O)CC(=O)[C@@H]1CCCCCCC(=O)OC (mixture of isomers) [Misoprostol]	9.78	0.222	-2.79	7.1	-1.41
C[C@@H](NCCCc1cccc(C(F)(F)F)c1)c1cccc2ccccc12 [Cinacalcet (hydrochloride)]	-1.68	0.605	10.2	-9.83	-16.5
COc1cc2ncnc(Nc3ccc(F)c(Cl)c3)c2cc1NC(=O)/C=C/CN1CCCCC1	16.4	0.667	-10.7	-0.587	6.72
C[C@H]1c2cccc(O)c2C(=O)C2=C(O)[C@]3(O)C(=O)C(C(N)=O)=C(O)[C@@H](N(C)C)[C@@H]3[C@@H](O)[C@@H]21 [Doxycycline (hyclate)]	12.8	3.11	5.72	7.01	-0.304
Cc1nc2n(c(=O)c1CCN1CCC(c3noc4cc(F)ccc34)CC1)CCCC2 [Risperidone]	14.4	5.09	7.15	4.04	-1.6
Cc1cn([C@H]2C[C@H](N=[N+]=[N-])[C@@H](CO)O2)c(=O)[nH]c1=O [Zidovudine]	4.38	-2.12	0.0973	1.67	6.8
C#C[C@]1(O)CC[C@H]2[C@@H]3CCC4=CCCC[C@@H]4[C@H]3C(=C)C[C@@]21CC [Desogestrel]	16.3	-10.3	30.8	-6.42	-15.3
CC(=O)c1ccc(S(=O)(=O)NC(=O)NC2CCCCC2)cc1 [Acetohexamide]	-0.755	2.86	-0.443	-3.12	2.21
CNC[C@H](O)c1ccc(O)c(O)c1 (racemic) [(±)-Epinephrine (hydrochloride)]	-0.953	-6	37.7	-7.58	4.53
O=C(O)c1cc(/N=N/c2ccc(O)c(C(=O)O)c2)ccc1O [Olsalazine (sodium salt)]	-2.93	2.86	0.738	-4.79	-8.04
O=C1[C@H](CC[C@H](O)c2ccc(F)cc2)[C@@H](c2ccc(O)cc2)N1c1ccc(F)cc1 [Ezetimibe]	3.43	3.17	-1.12	-7.52	7.17
CC(=O)[C@H]1CC[C@H]2[C@@H]3CCC4=CC(=O)CC[C@]4(C)[C@H]3CC[C@]12C [Progesterone]	3.92	-7.45	-21.2	-12.3	-17.3
CNC(=C[N+](=O)[O-])NCCSCc1ccc(CN(C)C)o1 [Ranitidine (hydrochloride)]	-1.03	4.48	11.1	0.164	7.87
CC1Cc2ccccc2N1NC(=O)c1ccc(Cl)c(S(N)(=O)=O)c1 (stereo not given) [Indapamide]	4.58	1.23	7.09	-1.64	1.06
CC(C)OC(=O)CCC/C=C\C[C@@H]1[C@@H](/C=C/[C@@H](O)COc2cccc(C(F)(F)F)c2)[C@H](O)C[C@@H]1O [Fluprostenol isopropyl ester]	7.89	-1.38	5.82	8.61	7.99
N=C(N)NCCC[C@@H](NC(=O)[C@@H]1CCCN1C(=O)[C@@H]1CSSCCC(=O)N[C@@H](Cc2ccc(O)cc2)C(=O)N[C@@H](Cc2ccccc2)C(=O)N[C@@H](CCC(N)=O)C(=O)N[C@@H](CC(N)=O)C(=O)N1)C(=O)NCC(N)=O [Desmopressin (trifluoroacetate salt)]	0.805	-0.652	28.8	-4.29	5.42
CC(C)(S)[C@@H](N)C(=O)O [Penicillamine]	1.99	3.43	-11.2	6.31	4.5
Cc1oncc1C(=O)Nc1ccc(C(F)(F)F)cc1 [Leflunomide]	20.4	-4.19	4.33	-10.8	2.2
OCCN1CCN(CCCN2c3ccccc3Sc3ccc(C(F)(F)F)cc32)CC1 [Fluphenazine (hydrochloride)]	23.3	5.93	15.6	-10.4	-5.63

SMILES	difference in excitability [1]	difference in startle response [2]	difference in activity during first hour [3]	difference in habituation to acoustic stimuli [4]	difference [5]
CC(=O)Nc1ccc(O)cc1 [Acetaminophen]	-1.23	-0.558	-0.87	-5.65	-2.34
CCC[C@@H]1C[C@@H](C(=O)N[C@@H]([C@H]2O[C@H](SC)[C@H](O)[C@@H](O)[C@H]2O)[C@H](C)Cl)N(C)C1 [Clindamycin]	-2.97	2.68	-14.7	4.82	-4.05
COCC1=C(C(=O)O)N2C(=O)[C@@H](NC(=O)/C(=N\OC)c3csc(N)n3)[C@H]2SC1 [Cefpodoxime]	0.712	1.11	-0.401	-0.554	7.24
COC[C@H]1C[C@@H](c2nc(-c3ccc4c(c3)COc3cc5c(ccc6nc([C@@H]7CC[C@H](C)N7C(=O)[C@@H](NC(=O)OC)C(C)C)[nH]c65)cc3-4)c[nH]2)N(C(=O)[C@H](NC(=O)OC)c2ccccc2)C1 [Velpatasvir]	10.1	2.08	2	-1.59	0.589
Clc1ccc(CO/N=C(\Cn2ccnc2)c2ccc(Cl)cc2Cl)c(Cl)c1 [Oxiconazole (nitrate)]	5.37	-6.72	-22.9	-11	-17.3
CC(C)(C#N)c1cc(Cn2cncn2)cc(C(C)(C)C#N)c1 [Anastrozole]	1.93	-2.98	-4.84	-5.36	7.09
C[C@@H]1O[C@@H]1P(=O)(O)O [Fosfomycin Trometamol]	3.54	-4.33	-4.99	-4.72	-4.51
O=C1[C@@H]2[C@H]3CC[C@H](C3)[C@@H]2C(=O)N1C[C@@H]1CCCC[C@H]1CN1CCN(c2nsc3ccccc23)CC1 [Lurasidone]	-9.91	6.61	-1.19	-11.8	-17
CC[C@H]1OC(=O)[C@H](C)[C@@H](O[C@H]2C[C@@](C)(OC)[C@@H](O)[C@H](C)O2)[C@H](C)[C@@H](O[C@@H]2O[C@H](C)C[C@H](N(C)C)[C@H]2O)[C@](C)(O)C[C@@H](C)C(=O)[C@H](C)[C@@H](O)[C@]1(C)O [Erythromycin]	4.99	-6.73	13.1	-0.584	9.53
CC1=NN(c2ccc(C)c(C)c2)C(=O)/C1=N\Nc1cccc(-c2cccc(C(=O)O)c2)c1O [Eltrombopag]	19.6	-0.303	17.7	1.01	-0.694
CN(Cc1ccc(C(C)(C)C)cc1)Cc1cccc2ccccc12 [Butenafine (hydrochloride)]	2.06	2.01	-10.7	0.859	-2.95
Cc1c(-c2ccccc2)oc2c(C(=O)OCCN3CCCCC3)cccc2c1=O [Flavoxate (hydrochloride)]	8.74	1.49	13.3	-3.99	8.27
CC(=O)Oc1c(C)cc(OCC(O)CNC(C)C)c(C)c1C (stereo not given) [Metipranolol (hydrochloride)]	1.28	4.21	-3.92	5.42	0.513
O=C(O)CCNC(=O)c1ccc(/N=N/c2ccc(O)c(C(=O)O)c2)cc1 [Balsalazide]	4.51	9.09	15	1.8	4.25
CNCC[C@H](Oc1cccc2ccccc12)c1cccs1 [(S)-Duloxetine (hydrochloride)]	4.76	-1.86	-21	-3.34	-11.3
CN1CCN(CCCN2c3ccccc3Sc3ccc(C(F)(F)F)cc32)CC1 [Trifluoperazine (hydrochloride)]	11.8	-1.73	23.8	-10.9	-0.14
CC[C@]1(O)C[C@H]2CN(CCc3c([nH]c4ccccc34)[C@@](C(=O)OC)(c3cc4c(cc3OC)N(C=O)[C@H]3[C@@](O)(C(=O)OC)[C@H](OC(C)=O)[C@]5(CC)C=CCN6CC[C@]43[C@@H]65)C2)C1 [Vincristine (sulfate)]	3.18	3.21	-4.31	-2.03	1.46
CN1C2CCCC1CC(NC(=O)c1nn(C)c3ccccc13)C2 (stereo not given) [Granisetron (hydrochloride)]	5.31	0.419	15	0.641	7.51
CCN1CC(CCN2CCOCC2)C(c2ccccc2)(c2ccccc2)C1=O (stereo not given) [Doxapram (hydrochloride hydrate)]	1.64	-4.79	16.8	-5.51	1.89
OCc1cc(C(O)CNCCCCCCOCCCCc2ccccc2)ccc1O (stereo not given) [Salmeterol (xinafoate)]	12.9	-5.05	20.1	-7.62	7.79
CC(CN1c2ccccc2Sc2ccccc21)N(C)C (stereo not given) [Promethazine (hydrochloride)]	7.65	-2.21	16.6	-3.09	4.32
CN1CC(=O)N2[C@H](c3ccc4c(c3)OCO4)c3[nH]c4ccccc4c3C[C@@H]2C1=O [Tadalafil]	3.64	1.33	0.0422	3.67	6.23
COCCCC/C(=N\OCCN)c1ccc(C(F)(F)F)cc1 [Fluvoxamine (maleate)]	13.2	-1.76	-21.1	-3.73	5.3
C[C@H]1CN(C[C@H](Cc2ccccc2)C(=O)NCC(=O)O)CC[C@@]1(C)c1cccc(O)c1 [Alvimopan]	3.61	0.764	-3.96	3.02	-3.48

— the supplement of paper PMC10515830
